The list is not random: actives were taken first. Their share in the collection is about 18%.
IL-1B inflam inh: inhibitors of inflammasome signaling (IL-1 beta secretion) | THP-1 LPS/ATP IL-1B secretion, AlphaLISA, 16 h; active compounds read low | 360,000 compounds, 4.7% hits | AID 743279 | activity change, % at 57.5 µM; in the data active = activity change below about -50%; inconclusive = mostly about -30% to -49%
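THP-1 cells pretreated 1 hr with compounds (up to 57.5 uM final), then stimulated with LPS (250 ng/mL final) plus ATP (1.25 mM final); secreted IL-1B measured by AlphaLISA after 16 hr, decreased signal indicating inhibition.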
TGFb SMAD3 inh: inhibitors of TGF-b signaling. HepG2 CAGA-GFP TGF-b/SMAD3 reporter, GFP fluorescence, 18 h; TGF-beta stimulated, 500 pg/mL final. Potency, µM (highest dose often 46.1 µM), most hits filed as inhibitors. 410,000 compounds, 1.2% hits. AID 588855; note: nearly all actives have a fitted effect of over 65% in size
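TGF-beta reporter screen: HEPG2 CAGA-GFP, 1% FBS, 500 pg/mL TGF-beta final, 18 h; per-cell GFP summed per well; curves fitted and categorized by class.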
HepG2 tox: kills HepG2 cells in TGF-b inhibitor counter-screen | HepG2 CAGA-GFP viability, ATP luminescence, 18 h | Potency, µM (series often up to 46.1 µM), usual class: cytotoxic | 410,000 compounds, 0.76% hits
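CellTiter-Glo luminescence gave cytotoxicity after 18 hours at 37 degrees C. The cells were HepG2 CAGA-GFP in 1% FBS DMEM, stimulated with 500 pg/mL TGF-beta after compound addition. %Activity was normalised to no-cell wells (complete cell-killing) and DMSO (no toxicity), and curves were fitted and classified.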
DT40 TDP1 CPT: DT40-hTDP1 cell growth loss with CPT | chicken DT40 Tdp1-/-;hTDP1 cells + 20 nM CPT, ATP luminescence, 48 h | Potency, µM (titrated, usually from 46.2 µM), usual class: inhibitors | 420,000 compounds, 12% hits; note: nearly all actives have a fitted effect of over 55% in size
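Cell growth measured by CellTiter-Glo luminescence after a minimum 48 h, 37 C compound exposure with 20 nM CPT in Tdp1-knockout DT40 cells stably expressing hTDP1, seeded 400/well; qHTS titration format.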
TDP1 cell noCPT: qHTS for Inhibitors of human tyrosyl-DNA phosphodiesterase 1 (TDP1): qHTS in cells in absence of CPT; DT40 Tdp1-/- hTDP1 cells, no CPT, ATP luminescence, 48 h; Potency, µM (doses to about 46.2 µM), hits mostly inhibitors; 420,000 compounds, 15% hits; AID 686978, 2013; note: nearly all actives have a fitted effect of over 55% in size
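Growth kinetics read by CellTiter-Glo luminescence after ≥48 hr at 37 °C. Cells: DT40 Tdp1-/- stably carrying human TDP1, 400 per well, compound exposure in the absence of CPT (DMSO vehicle).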
TDP1 block: inhibitors of human tyrosyl-DNA phosphodiesterase TDP1; Q9NUW8; recombinant TDP1, AlphaScreen DNA substrate cleavage; Potency, µM (titrated, usually from 130 µM), actives largely listed as inhibitors; 350,000 compounds, 0.28% hits; note: nearly all actives have a fitted effect of over 40% in size
Target sequence (Q9NUW8 whole entry, looked up): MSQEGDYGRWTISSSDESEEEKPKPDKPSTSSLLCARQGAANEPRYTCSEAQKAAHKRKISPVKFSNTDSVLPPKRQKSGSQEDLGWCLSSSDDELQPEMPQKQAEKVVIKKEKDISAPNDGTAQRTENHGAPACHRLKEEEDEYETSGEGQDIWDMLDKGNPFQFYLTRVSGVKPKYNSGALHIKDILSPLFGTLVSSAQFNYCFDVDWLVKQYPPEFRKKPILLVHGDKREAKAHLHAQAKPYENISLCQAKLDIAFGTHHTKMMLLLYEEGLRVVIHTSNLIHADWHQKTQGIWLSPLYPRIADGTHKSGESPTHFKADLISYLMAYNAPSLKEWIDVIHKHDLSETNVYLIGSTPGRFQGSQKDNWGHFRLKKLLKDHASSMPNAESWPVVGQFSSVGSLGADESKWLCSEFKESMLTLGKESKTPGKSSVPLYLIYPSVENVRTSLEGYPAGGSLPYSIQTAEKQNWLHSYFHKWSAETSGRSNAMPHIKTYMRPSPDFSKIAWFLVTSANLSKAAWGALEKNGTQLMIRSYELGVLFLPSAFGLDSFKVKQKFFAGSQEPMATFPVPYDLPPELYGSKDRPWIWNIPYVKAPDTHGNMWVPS
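Here, a 5' biotin and 3' phosphotyrosine-FITC DNA oligonucleotide reports Tdp1 activity: intact substrate bridges AlphaScreen beads, while cleavage leaves a 3' phosphate and drops signal. All incubations at room temperature.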
Hits are given with their value; 0 = inactive; ? = inconclusive; - = not tested or not shown; [ ] = dose if it differs, or a comment. Unless noted, calls come from the whole dose curve; as a rule, active = well fitted curve in the direction sought with a large enough effect; inconclusive = small, poorly fitted or top-dose-only effect, or another doubt; inactive = no such curve, though single readings can be large; an effect the other way counts as inactive or inconclusive.

SMILES | IL-1B inflam inh | TGFb SMAD3 inh | HepG2 tox | DT40 TDP1 CPT | TDP1 cell noCPT | TDP1 block
CCCCc1ccc(C(=O)Nc2ccc3nc(N(CC)CC)cc(C)c3c2)cc1 | - | ? | 0 | ? | 18.4µM | 0
O=C(c1ccncc1)c1ccc(NC(=O)c2cccs2)cc1 | 0 | 0 | 0 | 0 | 0 | 0
CN(C)c1ccc(/C=N/NC(=O)CN2CCCCC2)cc1Br | 0 | 0 | 0 | 0 | 0 | -
CCc1ccccc1NC(=O)C1CCN(c2cnccn2)CC1 | 0 | 0 | 0 | 0 | 0 | 0
CCOc1ccc(NC(=O)CSc2nc(C)c(C(=O)Nc3ccccc3)c(-c3ccc(Cl)cc3)c2C#N)cc1 | - | ? | 0 | 0 | 0 | 0[12.3 µM]
CCc1ccc(NC(=O)CSc2nc3ncc(Br)cc3[nH]2)cc1 | 0 | 0 | 0 | 0 | 0 | 0
CCOc1ccc(-c2c(C)nn3c(C)c(C(=O)NCc4cccc(OC)c4)cnc23)cc1OCC | - | ? | 0 | 9.2µM | ? | 0
COCCN1C(=O)N[C@@H](CCc2ccccc2)[C@H](C(=O)OC)[C@H]1C | 0 | 0 | 0 | ? | 0 | 0[21 µM]
COC(=O)[C@]12CCCCC=C1N(Cc1ccccc1)C(=O)[C@H](CC(=O)NCCCCc1ccccc1)C2 | 0 | - | - | 23.1µM | ? | -
Cc1ccccc1NC(=O)COc1ccc2oc3c(c2c1)CCCC3 | - | 0 | 0 | 16.4µM | 18.4µM | -
CC(=O)c1cccc(NC(=O)C2(C)Cc3c(-c4ccccc4)ccnc3O2)c1 (stereo not drawn) | 0 | 0 | 0 | 23.1µM | 23.1µM | -
Cc1ccc(OCC(=O)Nc2ccc(O)c(-c3nc4ccccc4o3)c2)cc1 | 0 | ? | 0 | 12µM | ? | 0
Cc1cc(Cl)n2nc(C)c(-c3ccc(Cl)cc3)c2n1 | -99 | ? | 0 | ? | ? | 0
O=C(COc1cc2oc(=O)cc(-c3ccccc3)c2cc1Cl)NCCN1CCOCC1 | 0 | 0 | 0 | 4.1µM | 7.3µM | 0
O=C(NCc1ccccc1)C1C(c2ccc3c(c2)OCO3)=Nc2ccccc2N1C(=O)c1ccco1 (stereo not drawn) | 0 | - | - | ? | ? | -
CCOC(=O)c1cccc(NC(=O)Cn2c(=O)c3cccn3c3ccccc32)c1 | - | 0 | 0 | ? | ? | 0
O=C(CSc1ncn(-c2ccccc2)n1)Nc1nc2c(s1)CCCC2 | 0 | 0 | 0 | ? | ? | 0
Cc1ccc(S(=O)(=O)Nc2cc(=O)[nH]c(SCc3ccccc3Cl)n2)cc1 | 0 | 0 | 0 | ? | ? | 0
CCNC(=O)C1(C)CCN1CCC(=O)c1ccc(Br)cc1 (stereo not drawn) | 0 | 0 | 0 | 21µM | 16µM | -
COC(=O)CC1C(=O)NCCN1C(=O)c1ccc(Cl)cc1 (stereo not drawn) | 0 | 0 | 0 | 0 | 0 | 0
CCOC(=O)c1ccccc1NC(=O)C1CCN(c2ncnc3sc(C)c(C)c23)CC1 | 0 | 0 | 0 | 23.1µM | ? | -
O=C(Cn1c(SCc2cccc(F)c2)nc2cccnc21)Nc1ccc(F)c(Cl)c1 | - | ? | 0 | 26µM | 15µM | 0
C/C(=N\NC(=O)c1ccc(NS(=O)(=O)c2cccs2)cc1)c1cccs1 | -52 | 0 | 0 | 0 | 0 | 0
COc1ccccc1NC(=S)NC1CCCCCC1 | 0 | 0 | 0 | ? | 18µM | 0
Cc1ccc(NC(=O)CSc2nnc(C)n2C2CC2)cc1S(=O)(=O)N1CCOCC1 | 0 | 0 | 0 | 0 | 0 | 0
SMILES | IL-1B inflam inh | TGFb SMAD3 inh | HepG2 tox | DT40 TDP1 CPT | TDP1 cell noCPT | TDP1 block
Cc1csc(N2CCCC2c2nc3cc(Cl)c(N4CCCCC4)cc3n2CCCO)n1 (stereo not drawn) | 0 | 0 | 0 | ? | 16µM | -
CC(CCc1ccccc1)NC(=O)c1ccc2nc(N3CCOCC3)sc2c1 (stereo not drawn) | 0 | 0 | 0 | ? | ? | 0
Cc1cc(C)n(CC(=O)NNC(=O)COc2ccc(F)cc2Br)n1 | 0 | 0 | 0 | 0 | 0 | 0
O=C(Cn1nc(Cl)nc1Cl)c1ccccc1 | 0 | 0 | 0 | ? | 15µM | -
CCn1c(=O)cc(SCC(=O)NCc2ccc(C)o2)c2ccccc21 | 0 | 0 | 0 | 14.6µM | 13µM | 0
Cc1cccc(-c2nc3c(c(SCC(=O)N4CCOCC4)n2)COC(C)(C)C3)c1 | 0 | 0 | 0 | ? | 0 | 0
Cn1cc(CCC(=O)NCc2cccc(Cl)c2)c2ccccc21 | 0 | 0 | 0 | 0 | 0 | -
CCOC(=O)c1cccc(NC(=O)CN2C(=O)c3ccccc3Sc3ncccc32)c1 | - | 0 | 0 | ? | ? | 0
Cc1csc(NC(=O)Cc2coc3cc(C)c(C(C)C)cc23)n1 | ? | ? | 0 | 13µM | 16µM | 0
CCOC(=O)CNC(=O)CSc1nc(Cc2cccs2)nc2ccccc12 | 0 | ? | 0 | ? | ? | 0
CNS(=O)(=O)c1cccc(C(=O)NCC(c2cccs2)N(C)C)c1 (stereo not drawn) | 0 | 0 | 0 | 0 | 0 | 0
C=CCCCCCCCCCCCC(O)CC(O)COC(C)=O (stereo not drawn) | - | - | - | 0 | 0 | 0
CCOC(=O)CN1C(=O)CSc2ccc(S(=O)(=O)N3CCOCC3)cc21 | 0 | 0 | 0 | 0 | 0 | 0
COc1ccc(CNc2ncnc3ccc(-c4ccc(N(C)C)cc4)cc23)c(OC)c1 | - | - | - | 23µM | ? | -
COc1ccc(NC(=O)C2CCCN(c3ncnc4onc(C)c34)C2)cc1OC (stereo not drawn) | - | 0 | 0 | ? | 23µM | 0
CCN(CC)CCCN(C(=O)c1ccccc1C)c1nc(-c2ccc(OC)cc2)cs1 | 0 | 0 | 0 | ? | 23µM | -
COc1ccc(-c2ccc(OC)c([C@H]3[C@H]4C=CC[C@@H](C)[C@@H]4C(=O)N3Cc3ccccc3)c2)cc1OC | 0 | 0 | 0 | ? | 16.4µM | 0
Cc1cccc(CNC(=O)CCn2c(=O)c3cccn3c3ccc(F)cc32)c1 | - | 0 | 0 | 0 | 0 | 0
CCCNC(=O)c1ccc(N2CCC3(CC2)CC(c2ccccc2)=NO3)c(NC(=O)Cc2ccc(F)cc2)c1 | 0 | ? | 0 | ? | 18.4µM | -
CCc1c(C)c2ccc(O)c(CN3CCN(c4ccc(F)cc4)CC3)c2oc1=O | - | ? | 0 | 21µM | ? | 0
CCn1c(C)c(C)c2cc(C(=O)NCCN3CCCCCC3)ccc21 | 0 | 0 | 0 | ? | ? | 0
Cc1cc(C)c2oc(C(=O)N3CCN(C)CC3)cc(=O)c2c1 | 0 | 0 | 0 | 0 | 0 | -
COc1cc([C@@H]2c3cc4c(cc3[C@@H](O[C@@H]3O[C@H]5CO[C@@H](C)O[C@@H]5[C@@H](O)[C@H]3O)[C@@H]3COC(=O)[C@@H]23)OCO4)cc(OC)c1O | - | - | - | ? | 0.13µM | 0
CC1(c2ccccn2)Nc2ccccc2-c2nc3ccccc3n21 (stereo not drawn) | 0 | 0 | 0 | 18µM | 16µM | 0

From PubChem BioAssay
